ELG1 DNA repair = ELG1-dependent DNA repair inhibition; HEK293T ELG1-luciferase reporter, luminescence, 16 h; DNA damage induced by 5-fluorouridine; Potency, µM (series often up to 46.1 µM), most hits filed as inhibitors; 330,000 tested, 2.3% active; AID 504467; also: nearly all actives have a fitted effect of over 55% in size
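HEK293T cells expressing luciferase-tagged ELG1 (2,000/well) received 5-Fluorouridine plus compound or DMSO for 16 hr at 37 °C. Luciferase was read by ONE-Glo luminescence after 30 min at room temperature.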
ELG1 genotoxic = inducers of genotoxicity in HEK293T ELG1-luciferase cells; HEK293T ELG1-luciferase reporter, luminescence, 16 h; Potency, µM (titrated, usually from 46 µM), usual class: activators; 330,000 tested, 1.3% active; AID 504466; also: nearly all actives have a fitted effect of over 60% in size
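HEK293T cells expressing luciferase-tagged ELG1 were treated with compound or DMSO for 16 hr at 37°C. Luciferase activity was then read after 30 min with ONE-Glo at room temperature; rising signal flags genetic stress.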
NPC1 prom act = activates the NPC1 promoter; Huh7 NPC1 promoter luciferase reporter, 24 h; Potency, µM (top dose mostly 9.22 µM), usual class: activators; 320,000 tested, 2.4% active; AID 485313; also: nearly all actives have a fitted effect of over 60% in size
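Readout is luciferase luminescence, reflecting NPC1 promoter activation in stably transfected Huh7 cells after 24 h compound exposure at 37 °C in reduced-serum medium with 10% FBS.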
FLuc counter = counter-screen for miR-21 project: firefly luciferase inhibitors or activators; P08659; purified FLuc, Km substrates, luminescence inhibition; Potency, µM (series often up to 57.5 µM), usual class: inhibitors; 360,000 tested, 6.9% active; AID 588342; also: nearly all actives have a fitted effect of over 55% in size
Target sequence (P08659 whole entry, looked up): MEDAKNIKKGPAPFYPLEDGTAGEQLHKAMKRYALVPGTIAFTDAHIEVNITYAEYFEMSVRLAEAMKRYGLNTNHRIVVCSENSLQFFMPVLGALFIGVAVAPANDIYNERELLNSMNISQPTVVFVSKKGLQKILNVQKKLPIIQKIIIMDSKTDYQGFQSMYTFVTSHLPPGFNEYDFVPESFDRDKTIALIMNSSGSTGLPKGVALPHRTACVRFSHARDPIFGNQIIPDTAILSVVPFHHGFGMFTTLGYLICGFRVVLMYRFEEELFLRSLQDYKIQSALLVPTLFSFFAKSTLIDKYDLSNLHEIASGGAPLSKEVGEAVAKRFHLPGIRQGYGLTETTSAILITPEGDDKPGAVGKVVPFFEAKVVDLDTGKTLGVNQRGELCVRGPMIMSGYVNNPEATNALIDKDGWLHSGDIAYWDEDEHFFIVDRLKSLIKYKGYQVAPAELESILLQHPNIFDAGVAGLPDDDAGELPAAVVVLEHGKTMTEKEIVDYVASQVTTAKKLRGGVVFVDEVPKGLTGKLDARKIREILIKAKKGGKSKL
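Purified P. pyralis luciferase (10nM final) with 10uM D-luciferin and 10uM ATP (Km levels) in 50mM Tris acetate pH 7.5, 10mM Mg acetate, 0.01% Tween-20, 0.05% BSA; qHTS 6-point titration, ~60 µM downward; luminescence read.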
Rab9 promoter act = activates the Rab9 promoter; Huh7 Rab9 promoter-luciferase reporter, luminescence, 24 h; Potency, µM (series often up to 9.22 µM), actives largely listed as activators; 320,000 tested, 2.8% active; also: nearly all actives have a fitted effect of over 60% in size
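Using Huh7 cells stably transfected with Rab9 promoter–luciferase, compounds were incubated 24 h at 37 °C, 5% CO2; luciferase luminescence was read 10 min after reagent addition.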
SMN2 splice enh = SMN2 splice variant enhancement; HEK293 SMN2-luciferase splicing reporter, luminescence, 30-36 h; Potency, µM (doses to about 46.1 µM), hits mostly activators; 210,000 tested, 2.8% active; AID 1458; also: nearly all actives have a fitted effect of over 55% in size
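qHTS luciferase splicing reporter: luminescence rises when SMN2 exon 7 is included in transfected HEK293 cells. Compound exposure lasted 30-36 h at 37C, with 4.5 mM final sodium butyrate as control, followed by a ONE-Glo read.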
Numbers stand for hits; n = inactive; u = inconclusive; x = no result shown; [ ] = dose if it differs, or a comment. Shown are actives, neighbours in structure and some others; about 9.2% of the full set was active somewhere. Calls follow the shape of the dose curve; as a rule, active = well fitted curve in the direction sought with a large enough effect; inconclusive = small, poorly fitted or top-dose-only effect, or another doubt; inactive = no such curve, though single readings can be large; an effect the other way counts as inactive or inconclusive.

SMILES	ELG1 DNA repair	ELG1 genotoxic	NPC1 prom act	FLuc counter	Rab9 promoter act	SMN2 splice enh
Cc1ccc(C(=O)Nc2cccc(C(=O)O)c2)cc1S(=O)(=O)N1CCOCC1	u	n	1.3µM	1.1µM	2.2µM	13µM
O=C(O)c1ccc(N/N=C/c2cn(Cc3ccccc3F)c3ccccc23)cc1	u	u	n	21µM	u	x
Cc1cccc(NC(=O)CCc2c(C)nn(-c3ccc(N4CCCCC4)nn3)c2C)c1	u	n	u	5.4µM	u	x
CC(C)c1ccc(NC(=O)c2cn(C3CCCCC3)c(=O)c3c2c2ccccc2n3C)cc1	x	x	x	n	x	n
COc1ccc(C(=O)Nc2ccccc2N2CCN(C(=O)c3ccccc3)CC2)cc1Br	20.6µM	n	n	n	n	x
Cc1cc(C)cc(OCC(=O)OCC(=O)Nc2cc(S(=O)(=O)N3CCOCC3)ccc2C)c1	n	n	n	n	n	x
CCn1c(=O)cc(SCC(=O)N2CCOCC2)c2ccccc21	u	u	n	n	n	14µM
Cc1ccc(N=Nc2ccc(O)cc2)c(Br)c1	u	12µM	u	3.4µM	3.2µM	x
O=C(O)/C=C/C(=O)Nc1ccc2c(c1)C(=O)c1ccccc1C2=O	u	n	n	17µM	n	x
O=C(O)c1cccc(Nc2ncnc3ccccc23)c1	n	n	n	19µM	n	n
CCNC(=S)N(Cc1ccco1)Cc1cc2cc3c(cc2[nH]c1=O)OCCO3	u	n	n	n	n	n
Cc1ccc(S(=O)(=O)N(C)CCCC(=O)Nc2ccncc2)cc1	5.8µM	n	n	n	n	n
CCOC(=O)c1cnc(SCCc2ccccc2)nc1N	u	u	3.16µM	3.01µM	1.58µM	12.6µM
O=[N+]([O-])c1cccnc1NCCc1c[nH]c2ccccc12	u	13µM	3.5µM	u	2.5µM	x
CCc1ccc(NC(=O)Cn2c(=O)c3cc(Cl)ccc3n3nncc23)cc1	x	x	x	n	x	n
O=C(Cc1ccccc1)Nc1ccc(NC(=S)NC(=O)c2ccccc2)cc1	n	n	n	n	n	x
O=C(Nc1nc2c(F)c(F)c(F)cc2s1)c1ccco1	u	u	2.2µM	6µM	2.5µM	x
O=C1C(=Nc2cccc(Cl)c2)CC(c2ccc(Cl)cc2)N1c1cccc(Cl)c1 (centres undefined)	n	n	n	n	n	x
Cc1cc(NS(=O)(=O)c2ccc(NC(=S)NC(=O)c3ccc(C(C)(C)C)cc3)cc2)no1	n	n	n	11µM	n	n
COc1ccc(C2NC(=O)CS2)cc1OC (centres undefined)	n	n	n	n	n	n
Cc1ccc(NC(=O)C(Cc2ccccc2)NS(=O)(=O)c2cccs2)cc1Cl (centres undefined)	x	x	x	n	x	n
CS(=O)(=O)Nc1ccc(-c2cn3cccnc3n2)cc1	u	n	n	u	n[1.84 µM]	x
Cc1cc(C)c(OCC(=O)Nc2cccc(O)c2)cc1C	u	5.2µM	n	1.5µM	u	n
O=C(O)c1cccc(-c2ccc(/C=N/Nc3nn[nH]n3)o2)c1	u	n	n	u	n	n
C=CCSc1nsc(NC(=O)Nc2ccc(F)cc2)n1	u	n	n	23.9µM	n	x
SMILES	ELG1 DNA repair	ELG1 genotoxic	NPC1 prom act	FLuc counter	Rab9 promoter act	SMN2 splice enh
Nc1nc2c(c(=O)[nH]1)C(c1ccccc1)C1=C(N2)c2ccccc2C1=O (centres undefined)	u	n	n	n	n	x
CC(C)(C)c1ccc(-c2nc(C#N)c(NCc3cccnc3)o2)cc1	n	u	n	10.7µM	u	n
CNC(=O)Nc1ccccc1C(=O)Nc1ccccc1	n	n	n	u	n	x
Cc1cc(SC(C)C(=O)Nc2ncc(Cl)cc2Cl)nc2ccccc12 (centres undefined)	u	n	n	n	n	3.55µM
COc1ccc(C2=NS(=O)(=O)N(C)C(C(=O)Nc3ccc(C)cc3)=C2)cc1	n	n	n	n	n	x
c1ccc2c(C3=NNC(=NC4CC4)SC3)c[nH]c2c1	u	u	u	1.5µM	0.63µM	2µM
COc1ccc(NC(=O)c2ccc3c(c2)OCO3)cc1	u	5.2µM	1.1µM	3.4µM	0.63µM	x
N#CC(=C(/N)Sc1ccccc1N)/C(C#N)=C(\N)Sc1ccccc1N	x	x	x	x	x	n
COC(=O)c1ccc(CSc2nnc(C)s2)cc1	u	n	u	u	3.5µM	25µM
CCc1ccc2oc(-c3cccc(NC(=O)c4ccc(-c5cccc([N+](=O)[O-])c5)o4)c3)nc2c1	x	x	x	2.7µM	x	u
O=C(CCNS(=O)(=O)c1ccc2c(c1)CCN2C(=O)C1CC1)N1CCN(c2cccc(C(F)(F)F)c2)CC1	x	x	x	n	x	x
CN(C)S(=O)(=O)c1ccc2c(c1)/C(=C/c1cc3c([nH]1)CCCC3)C(=O)N2	n	u	u	n	u	11.2µM
O=C(CCN1C(=O)S/C(=C\c2ccc(F)cc2)C1=O)Nc1ccc(O)cc1C(=O)O	n	n	n	u	n	x
CCc1noc(C)c1C(=O)N(C)CC(=O)Nc1ccc(OC)cc1	n	n	n	n	n	x
COC(=O)c1sc(-c2ccc(Cl)cc2)cc1NC(=O)CSCC(=O)O	n	n	n	13.5µM	n	x
CCCn1c(NC(=S)Nc2ccccc2)nc2ccccc21	u	u	n	u	n	n
CC(C)Sc1nsc2nc(=O)c(/C=C3\C=Nc4ccccc43)c(N)n12	n	n	n	23.9µM	n	n
O=C(CCC1CCCCC1)Nc1ccccc1O	u	10µM	u	21µM	u	u
CN1CCN(c2ccc(NC(=O)c3sc4ccccc4c3Cl)cc2)CC1	u	u	2.51µM	1.9µM	1µM	n
CN(C)CCCCOc1ccc(Br)cc1Cl	n	n	n	n	n	n
CCC(=O)Nc1c(-c2ccc(Cl)cc2)c(=O)c2ccccc2n1C	n	n	n	n	n	x
COc1ccc(C(=O)Nc2cc3c4c(c2)CC(=O)N4CCC3)cc1	u	u	n	21.3µM	n	x
COc1ccc2c(c1)C1=NN(/C(C)=C\C(C)=O)C(c3ccccc3)C1CC2 (centres undefined)	u	n	n	19µM	n	n
Cc1cc(C)cc(NC(=O)Nc2cccnc2)c1	n	n	n	u	n	x
COc1ccc(NC(=O)CSc2ccc3c(c2)OCCO3)cc1S(N)(=O)=O	n	n	x	x	x	x
Cc1ccccc1C(=O)Nc1ccc(C(=O)OCc2cc(=O)n3c4c(sc3n2)CCCC4)cc1	x	x	x	n	x	x
Cc1oc(C)c2c(=O)cc(-c3ccc4c(c3)OCO4)cc(OC(=O)c3cccc(Br)c3)c12	x	x	x	n	x	n
Nc1cccc(-c2cn3cccnc3n2)c1	n	n	n	n	n	n
CCOc1ccc(C(C)=O)cc1COc1ccc(-c2nnco2)cc1	7.3µM	n	n	n	n	x
CCOC(=O)Cc1csc(NC(=S)NC(=O)c2ccccc2)n1	n	n	n	u	n	n
